From the supplement of paper PMC10681739

What follows are sequences tested against T1, ETS1 (UniProt P14921) (assay: ETS1 binding intensity (PBM fluorescence), ETS1 alone (arbitrary fluorescence units); higher = stronger binding). Conditions: ETS1 concentration 1 nM; RUNX1 concentration 0 nM.
T1 sequence: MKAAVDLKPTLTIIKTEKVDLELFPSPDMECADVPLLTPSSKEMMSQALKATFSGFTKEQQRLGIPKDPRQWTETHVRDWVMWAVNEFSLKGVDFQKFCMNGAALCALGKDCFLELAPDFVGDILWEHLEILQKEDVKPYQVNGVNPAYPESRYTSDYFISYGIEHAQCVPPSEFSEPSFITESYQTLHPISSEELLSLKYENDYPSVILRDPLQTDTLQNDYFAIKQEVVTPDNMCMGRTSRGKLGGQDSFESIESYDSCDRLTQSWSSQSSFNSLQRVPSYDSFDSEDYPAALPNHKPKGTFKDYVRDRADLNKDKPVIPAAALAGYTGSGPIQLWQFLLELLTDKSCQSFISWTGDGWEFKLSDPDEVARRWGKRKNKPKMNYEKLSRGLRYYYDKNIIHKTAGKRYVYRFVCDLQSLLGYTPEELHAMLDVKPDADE

How did the ETS1 binding intensity turn out when CTTGCTTGAGTCACAGGAAACCACTCAGAGGCTAAC was run?
The ETS1 binding intensity was 2600.

For TAACTTGAACTTCCTTTTGACCACCTGTACGGTATA, which ETS1 binding intensity is on record?
Its ETS1 binding intensity is 497.

How did the ETS1 binding intensity turn out when GCTATCCCCGCCCCTTCCTGTGGGCTGGCGCCCGAT was run?
The ETS1 binding intensity was 482.

Which ETS1 binding intensity does the source give for TGAGCCCCAGCAAGGGGAAGTGGTTAACCCAGGGTC here?
The ETS1 binding intensity was 709.

With GACAGGATACAAGAATTCCGCGGACTGCCGCAGTCG as the sequence, how does the ETS1 binding intensity read?
Its ETS1 binding intensity is 642.

For CTTCTCGCGGAAGCGGCACAAGCCGCAGTACAGCGC, which ETS1 binding intensity is on record?
Its ETS1 binding intensity is 301.

How did the ETS1 binding intensity turn out when CAACTCACATCCTCTGGCAACAACCACTAATCCACT was run?
The ETS1 binding intensity was 460.

TCCCCTGTCTTCCGGAGGCTGCGGCGCAGCGGCGCA was tested. Which ETS1 binding intensity did it give?
Its ETS1 binding intensity is 403.

For CTCCGGGAACAGCGGAAAAGGGACCGCATGAACCTC, which ETS1 binding intensity is on record?
The ETS1 binding intensity was 900.

TGACGGCCAGGAAGCCTGAAGCCGCAGGGGCCGCCG was tested. Which ETS1 binding intensity did it give?
Its ETS1 binding intensity is 345.

How did the ETS1 binding intensity turn out when CCAGCCTCCCCTTTCCTGTCTGTGGCAGGAGCGTGC was run?
Its ETS1 binding intensity is 505.

Which ETS1 binding intensity does the source give for AGCTCCAGGAAGAGGGCCTGAAAACCAAACGGGGGA here?
Its ETS1 binding intensity is 408.

With TCCAGGATGTGCTGAACCTCCAGAAACCACCGGCTT as the sequence, how does the ETS1 binding intensity read?
Its ETS1 binding intensity is 436.

How did the ETS1 binding intensity turn out when ACCTCTTCCGAGACCCAAAATGCGCGGTCTGGAGAG was run?
Its ETS1 binding intensity is 448.

TACTTAGAGGAAATGTGGCCTGTGGTCTTGTCTCAC was tested. Which ETS1 binding intensity did it give?
Its ETS1 binding intensity is 617.

Which ETS1 binding intensity does the source give for CATCTACTGAGGAAGTGTAAGCCACAATAAGAAGCC here?
Its ETS1 binding intensity is 641.

AGTTGCTAAGGAAATGACTGCCCGCAGCGCCTGGCC was tested. Which ETS1 binding intensity did it give?
Its ETS1 binding intensity is 423.

Which ETS1 binding intensity does the source give for CTGAGGCGCGCCGGAAGGGCTAGCGGTCCCAGCATA here?
Its ETS1 binding intensity is 1280.

For GTGCGGAAGCGCGCCAAGGCACGTGACCGCTTCTGT, which ETS1 binding intensity is on record?
The ETS1 binding intensity was 381.

With CCGACCTTAACGACATCCTGCGGCTCAGCGTGGAGG as the sequence, how does the ETS1 binding intensity read?
Its ETS1 binding intensity is 489.

CCTCCAGGAAGCGATAAGTGACTGTGGTGGAGAGAG was tested. Which ETS1 binding intensity did it give?
The ETS1 binding intensity was 663.

TGAAGTTCAGGGGGAAGTGGTTAGAGTCCCTGCGAG was tested. Which ETS1 binding intensity did it give?
The ETS1 binding intensity was 494.

How did the ETS1 binding intensity turn out when GATTAAGAGGAAGTGTGTGTGATTATTACCGCTGGA was run?
Its ETS1 binding intensity is 1310.

ACACCACTCAGGAAGACAAAGCCACACCTCACACCG was tested. Which ETS1 binding intensity did it give?
The ETS1 binding intensity was 487.

How did the ETS1 binding intensity turn out when CAGGGAAGTTCGAACTGGGCGGGGCCCACCGCAGTT was run?
Its ETS1 binding intensity is 336.

How did the ETS1 binding intensity turn out when CCCTCTCTTCTTCCTCCCCCACCACAAAAGTCACAG was run?
The ETS1 binding intensity was 550.

How did the ETS1 binding intensity turn out when TCGGTGAAGGACGGAAGATGATAGCCACATTTCTTC was run?
The ETS1 binding intensity was 512.

Which ETS1 binding intensity does the source give for CCTGTTCCGGGCTCCGTACACCCAGGCCCGCAGCTG here?
The ETS1 binding intensity was 550.

Which ETS1 binding intensity does the source give for AAGTCAGAGTTTACTTCCGAACCCACAGTGCCAAGC here?
Its ETS1 binding intensity is 423.

Which ETS1 binding intensity does the source give for AGCACGCCGGGAAATGGAGTCTCAGGTGGTTTTTAA here?
Its ETS1 binding intensity is 443.

How did the ETS1 binding intensity turn out when CCACTCCCAGCTCCATCCTGTGGGTAGAACTCAGTG was run?
The ETS1 binding intensity was 477.

Which ETS1 binding intensity does the source give for TGCACACATGAGGAAGGGGTAAGTGGTTTTCCCTAC here?
The ETS1 binding intensity was 498.

Which ETS1 binding intensity does the source give for CCTCCTGGGAACTTCCTGCGGGGGCCGAAGCTGAAG here?
Its ETS1 binding intensity is 640.

CGTAGCGAGGAGCGGAAAACGCGGTAACCAAGGCGG was tested. Which ETS1 binding intensity did it give?
The ETS1 binding intensity was 732.

With CGGGGCATGCCGGACGCTGTGGTCCTGAAGGCCTGG as the sequence, how does the ETS1 binding intensity read?
Its ETS1 binding intensity is 536.

GGAACGGAGGCGGAAGGGGCCCTGCGGCGACGACGT was tested. Which ETS1 binding intensity did it give?
Its ETS1 binding intensity is 679.

Which ETS1 binding intensity does the source give for TGGTCCACCCGGCGGAACTCGCGGTCCCGGCAGGCA here?
The ETS1 binding intensity was 520.

With CGGCACCCTCCTTCCTCCCTGCCAACCGCCTCCACC as the sequence, how does the ETS1 binding intensity read?
The ETS1 binding intensity was 556.

CGAGTCAGGAAATCACAGCTCTGCGGGTGGGCTCCT was tested. Which ETS1 binding intensity did it give?
Its ETS1 binding intensity is 458.

For GACACCTGAGAGGATGTGTGGCTTTGTGCTATGAGA, which ETS1 binding intensity is on record?
Its ETS1 binding intensity is 769.

The sequences below were run against T1, ETS1 (assay: ETS1 binding intensity (PBM fluorescence) in presence of RUNX1, normalised to ETS1-only experiment (arbitrary fluorescence units); higher = stronger binding). Conditions: ETS1 concentration 1 nM; RUNX1 concentration 25 nM.

For CTTGCTTGAGTCACAGGAAACCACTCAGAGGCTAAC, which ETS1 binding intensity is on record?
Its ETS1 binding intensity is 2860.

For TAACTTGAACTTCCTTTTGACCACCTGTACGGTATA, which ETS1 binding intensity is on record?
Its ETS1 binding intensity is 462.

GCTATCCCCGCCCCTTCCTGTGGGCTGGCGCCCGAT was tested. Which ETS1 binding intensity did it give?
The ETS1 binding intensity was 489.

With TGAGCCCCAGCAAGGGGAAGTGGTTAACCCAGGGTC as the sequence, how does the ETS1 binding intensity read?
Its ETS1 binding intensity is 1960.

Which ETS1 binding intensity does the source give for GACAGGATACAAGAATTCCGCGGACTGCCGCAGTCG here?
The ETS1 binding intensity was 649.

For CTTCTCGCGGAAGCGGCACAAGCCGCAGTACAGCGC, which ETS1 binding intensity is on record?
The ETS1 binding intensity was 495.

With CAACTCACATCCTCTGGCAACAACCACTAATCCACT as the sequence, how does the ETS1 binding intensity read?
Its ETS1 binding intensity is 525.

For TCCCCTGTCTTCCGGAGGCTGCGGCGCAGCGGCGCA, which ETS1 binding intensity is on record?
The ETS1 binding intensity was 519.

CTCCGGGAACAGCGGAAAAGGGACCGCATGAACCTC was tested. Which ETS1 binding intensity did it give?
Its ETS1 binding intensity is 1470.

TGACGGCCAGGAAGCCTGAAGCCGCAGGGGCCGCCG was tested. Which ETS1 binding intensity did it give?
Its ETS1 binding intensity is 595.

With CCAGCCTCCCCTTTCCTGTCTGTGGCAGGAGCGTGC as the sequence, how does the ETS1 binding intensity read?
Its ETS1 binding intensity is 512.

With AGCTCCAGGAAGAGGGCCTGAAAACCAAACGGGGGA as the sequence, how does the ETS1 binding intensity read?
The ETS1 binding intensity was 474.

With TCCAGGATGTGCTGAACCTCCAGAAACCACCGGCTT as the sequence, how does the ETS1 binding intensity read?
Its ETS1 binding intensity is 684.

With ACCTCTTCCGAGACCCAAAATGCGCGGTCTGGAGAG as the sequence, how does the ETS1 binding intensity read?
The ETS1 binding intensity was 328.

For TACTTAGAGGAAATGTGGCCTGTGGTCTTGTCTCAC, which ETS1 binding intensity is on record?
The ETS1 binding intensity was 977.

Which ETS1 binding intensity does the source give for CATCTACTGAGGAAGTGTAAGCCACAATAAGAAGCC here?
The ETS1 binding intensity was 869.

AGTTGCTAAGGAAATGACTGCCCGCAGCGCCTGGCC was tested. Which ETS1 binding intensity did it give?
Its ETS1 binding intensity is 929.

Which ETS1 binding intensity does the source give for CTGAGGCGCGCCGGAAGGGCTAGCGGTCCCAGCATA here?
The ETS1 binding intensity was 1430.

For GTGCGGAAGCGCGCCAAGGCACGTGACCGCTTCTGT, which ETS1 binding intensity is on record?
The ETS1 binding intensity was 475.

CCGACCTTAACGACATCCTGCGGCTCAGCGTGGAGG was tested. Which ETS1 binding intensity did it give?
The ETS1 binding intensity was 437.

Which ETS1 binding intensity does the source give for CCTCCAGGAAGCGATAAGTGACTGTGGTGGAGAGAG here?
The ETS1 binding intensity was 620.

How did the ETS1 binding intensity turn out when TGAAGTTCAGGGGGAAGTGGTTAGAGTCCCTGCGAG was run?
The ETS1 binding intensity was 674.

Which ETS1 binding intensity does the source give for GATTAAGAGGAAGTGTGTGTGATTATTACCGCTGGA here?
The ETS1 binding intensity was 1540.

ACACCACTCAGGAAGACAAAGCCACACCTCACACCG was tested. Which ETS1 binding intensity did it give?
Its ETS1 binding intensity is 440.

Which ETS1 binding intensity does the source give for CAGGGAAGTTCGAACTGGGCGGGGCCCACCGCAGTT here?
Its ETS1 binding intensity is 488.

How did the ETS1 binding intensity turn out when CCCTCTCTTCTTCCTCCCCCACCACAAAAGTCACAG was run?
Its ETS1 binding intensity is 641.

How did the ETS1 binding intensity turn out when TCGGTGAAGGACGGAAGATGATAGCCACATTTCTTC was run?
The ETS1 binding intensity was 485.

CCTGTTCCGGGCTCCGTACACCCAGGCCCGCAGCTG was tested. Which ETS1 binding intensity did it give?
Its ETS1 binding intensity is 494.

AAGTCAGAGTTTACTTCCGAACCCACAGTGCCAAGC was tested. Which ETS1 binding intensity did it give?
Its ETS1 binding intensity is 486.

How did the ETS1 binding intensity turn out when AGCACGCCGGGAAATGGAGTCTCAGGTGGTTTTTAA was run?
The ETS1 binding intensity was 364.

CCACTCCCAGCTCCATCCTGTGGGTAGAACTCAGTG was tested. Which ETS1 binding intensity did it give?
The ETS1 binding intensity was 452.

With TGCACACATGAGGAAGGGGTAAGTGGTTTTCCCTAC as the sequence, how does the ETS1 binding intensity read?
The ETS1 binding intensity was 468.

For CCTCCTGGGAACTTCCTGCGGGGGCCGAAGCTGAAG, which ETS1 binding intensity is on record?
The ETS1 binding intensity was 660.

How did the ETS1 binding intensity turn out when CGTAGCGAGGAGCGGAAAACGCGGTAACCAAGGCGG was run?
Its ETS1 binding intensity is 1050.

With CGGGGCATGCCGGACGCTGTGGTCCTGAAGGCCTGG as the sequence, how does the ETS1 binding intensity read?
Its ETS1 binding intensity is 423.

GGAACGGAGGCGGAAGGGGCCCTGCGGCGACGACGT was tested. Which ETS1 binding intensity did it give?
Its ETS1 binding intensity is 1070.

Which ETS1 binding intensity does the source give for TGGTCCACCCGGCGGAACTCGCGGTCCCGGCAGGCA here?
Its ETS1 binding intensity is 397.

CGGCACCCTCCTTCCTCCCTGCCAACCGCCTCCACC was tested. Which ETS1 binding intensity did it give?
The ETS1 binding intensity was 696.

With CGAGTCAGGAAATCACAGCTCTGCGGGTGGGCTCCT as the sequence, how does the ETS1 binding intensity read?
Its ETS1 binding intensity is 623.

Which ETS1 binding intensity does the source give for GACACCTGAGAGGATGTGTGGCTTTGTGCTATGAGA here?
Its ETS1 binding intensity is 847.
